The nature of assay [1]: antimalarial activity against Dd2 strain (AID 2302;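 active = growth inhibition above 50% at the single 2 µM test dose, taken to imply half-maximal potency below 2 µM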;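 note: 0% = DMSO untreated growth and 100% = chloroquine plus artemisinin killed control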). The conditions noted are these: P. falciparum Dd2 in RBCs, LDH growth readout, 72 h; at 2 µM; hits give high values.
A short description of assay [2]: human hepatoma cell viability loss – ATP luminescence, cytotoxicity control for P. falciparum antimalarial project, primary screen (AID 2303;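 active = inhibition above 50%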;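 note: 0% = DMSO wells and 100% = digitonin-killed cells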). The conditions noted are these: HepG2 viability, 24-48 h, at 10 µM, hits give high values.
Assay [3] deals with L-lactate dehydrogenase (Plasmodium falciparum (isolate CDC / Honduras)) (UniProt Q27743). In words: PfLDH activity inhibition – cell lysate, 3D7 strain, counter-screen for P. falciparum growth inhibition project (AID 2304).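 Note: 0% = vehicle and 100% = reference inhibitor.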 The conditions noted are these: P. falciparum 3D7 crude extract, LDH APAD/NBT absorbance; at 2 µM; hits give high values.
L-lactate dehydrogenase (Plasmodium falciparum (isolate CDC / Honduras)), sequence (Q27743 whole entry, looked up): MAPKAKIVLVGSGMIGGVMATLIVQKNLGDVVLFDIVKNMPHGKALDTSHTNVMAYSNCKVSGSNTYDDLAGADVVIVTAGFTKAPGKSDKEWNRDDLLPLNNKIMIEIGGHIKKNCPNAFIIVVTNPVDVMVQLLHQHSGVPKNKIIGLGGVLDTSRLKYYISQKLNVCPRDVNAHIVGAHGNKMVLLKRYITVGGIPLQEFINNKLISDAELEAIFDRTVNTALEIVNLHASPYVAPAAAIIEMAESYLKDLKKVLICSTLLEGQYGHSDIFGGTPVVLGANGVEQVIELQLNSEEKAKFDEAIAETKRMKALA
Assay [4] is described as follows: inhibition of 3D7 malaria parasite growth – strain 3D7 (AID 2306).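 Note: 0% = DMSO wells and 100% = chloroquine plus artemisinin control wells.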 The conditions noted are these: P. falciparum 3D7 erythrocytic growth, LDH absorbance, 72 h; at 2 µM; hits give high values.
Assay [5] deals with Calcium-dependent protein kinase 1 (Plasmodium falciparum (isolate 3D7)) (UniProt P62344). Put plainly: PfCDPK1 kinase inhibitors, biochemical, TCAMS library (AID 1159585; cut-off not given, nearly all actives have IC50 up to about 0.98 µM;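 note: inhibitors leave more ATP so luminescence rises with inhibition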). The following applies: recombinant PfCDPK1, Kinase-Glo ATP depletion luminescence.
Calcium-dependent protein kinase 1 (Plasmodium falciparum (isolate 3D7)), sequence (P62344 whole entry, looked up): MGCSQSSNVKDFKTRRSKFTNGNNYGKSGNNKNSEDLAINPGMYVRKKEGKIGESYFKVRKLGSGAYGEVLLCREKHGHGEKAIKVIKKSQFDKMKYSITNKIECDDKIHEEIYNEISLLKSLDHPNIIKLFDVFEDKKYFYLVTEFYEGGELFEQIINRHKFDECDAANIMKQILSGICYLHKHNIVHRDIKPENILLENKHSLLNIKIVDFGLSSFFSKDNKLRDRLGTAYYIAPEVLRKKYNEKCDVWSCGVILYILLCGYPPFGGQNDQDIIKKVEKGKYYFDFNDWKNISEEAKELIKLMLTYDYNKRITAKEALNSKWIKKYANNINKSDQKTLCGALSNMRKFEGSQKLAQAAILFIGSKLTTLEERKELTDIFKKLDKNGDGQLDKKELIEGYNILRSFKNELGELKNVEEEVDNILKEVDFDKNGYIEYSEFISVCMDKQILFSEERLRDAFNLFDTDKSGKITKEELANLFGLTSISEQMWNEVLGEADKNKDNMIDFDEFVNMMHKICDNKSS
Assay [6] has as its target Plasmodium falciparum protein kinase 6 (PK6, PF3D7_1337100) (UniProt Q8IDW1). Put plainly: PfPK6 kinase inhibitors, biochemical, TCAMS library (AID 1159586). The conditions noted are these: recombinant PfPK6, Kinase-Glo ATP depletion luminescence.
For assay [7], the target named is Protein kinase 7 (PK7), Plasmodium falciparum 3D7 (PF3D7_0213400) (UniProt Q7YTF7). Put plainly: inhibition of Plasmodium PK7 catalytic activity – biochemical, TCAMS antimalarial set, Kinase-Glo luminescence (AID 1159587). The following applies: recombinant PfPK7, Kinase-Glo ATP depletion luminescence.
Protein kinase 7 (PK7), Plasmodium falciparum 3D7 (PF3D7_0213400), sequence (Q7YTF7 1-343): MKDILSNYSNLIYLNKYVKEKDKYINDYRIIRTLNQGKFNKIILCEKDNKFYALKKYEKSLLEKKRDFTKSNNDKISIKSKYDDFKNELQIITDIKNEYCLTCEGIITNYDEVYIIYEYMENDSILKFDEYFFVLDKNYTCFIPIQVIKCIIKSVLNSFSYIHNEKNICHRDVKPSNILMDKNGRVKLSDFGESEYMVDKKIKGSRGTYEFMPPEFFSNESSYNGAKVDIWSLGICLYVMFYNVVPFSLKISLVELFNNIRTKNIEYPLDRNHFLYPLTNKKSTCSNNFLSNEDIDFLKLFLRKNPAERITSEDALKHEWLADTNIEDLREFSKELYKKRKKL
Assay [8] has as its target Calcium-dependent protein kinase 4 (Plasmodium falciparum (isolate 3D7)) (UniProt Q8IBS5). In words: PfCDPK4 kinase inhibitors, biochemical, TCAMS library (AID 1159588; cut-off not given, nearly all actives have IC50 up to about 0.91 µM). The following applies: recombinant PfCDPK4, Kinase-Glo ATP depletion luminescence.

The structures appear in SMILES notation. Values without a mark were called inactive. For some of these results: Potency and affinity values are given separately. Active and inactive are the calls of the source. Unless noted, the rule behind the calls is not given here.

Plasmodium falciparum protein kinase 6 (PK6, PF3D7_1337100), sequence (Q8IDW1 1-305): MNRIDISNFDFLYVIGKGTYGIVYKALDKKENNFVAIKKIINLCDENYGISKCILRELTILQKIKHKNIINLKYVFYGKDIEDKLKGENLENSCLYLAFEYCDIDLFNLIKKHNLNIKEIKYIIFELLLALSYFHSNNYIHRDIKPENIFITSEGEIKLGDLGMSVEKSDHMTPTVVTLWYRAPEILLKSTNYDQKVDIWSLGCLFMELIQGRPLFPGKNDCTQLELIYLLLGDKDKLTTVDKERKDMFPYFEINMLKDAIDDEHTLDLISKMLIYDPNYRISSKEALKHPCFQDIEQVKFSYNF
Calcium-dependent protein kinase 4 (Plasmodium falciparum (isolate 3D7)), sequence (Q8IBS5 whole entry, looked up): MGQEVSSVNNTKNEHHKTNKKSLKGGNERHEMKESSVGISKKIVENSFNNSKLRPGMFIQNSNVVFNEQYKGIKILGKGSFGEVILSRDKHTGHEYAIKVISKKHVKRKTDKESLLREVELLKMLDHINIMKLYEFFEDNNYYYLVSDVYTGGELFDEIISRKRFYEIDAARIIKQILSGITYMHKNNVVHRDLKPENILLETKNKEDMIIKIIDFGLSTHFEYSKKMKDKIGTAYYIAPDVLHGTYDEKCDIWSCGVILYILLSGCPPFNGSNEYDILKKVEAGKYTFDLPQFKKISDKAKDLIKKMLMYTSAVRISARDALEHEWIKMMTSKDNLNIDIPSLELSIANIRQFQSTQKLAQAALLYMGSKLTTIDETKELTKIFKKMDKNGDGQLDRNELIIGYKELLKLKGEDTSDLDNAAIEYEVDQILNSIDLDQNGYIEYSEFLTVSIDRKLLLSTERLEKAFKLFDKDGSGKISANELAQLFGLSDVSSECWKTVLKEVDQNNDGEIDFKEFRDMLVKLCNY

For the compound `COC(=O)C(=O)c1c(-c2ccccc2)c(-c2ccc(OC)c(OC)c2)c2c3cc(OC)c(OC)cc3ccn12`, the results for the growth inhibition in assay [1] and in assay [4] were 89% (active) and 97% (active), respectively. For the same compound, the inhibition in assay [2] is 2%; in assay [3], -1%. The outcome in assay [5], in assay [6], in assay [7] and in assay [8] was inactive.
Turning to `Cn1cnc2c(SCc3ccc(OCc4ccccc4)cc3)ncnc21`, the growth inhibition in assay [1] was 87% (active); in assay [4], 95% (active). Also, the values for the inhibition in assay [2] and in assay [3] were 1% and -6%, respectively. The outcome in assay [5], in assay [6], in assay [7] and in assay [8] was inactive.
With `CC(C)(C)c1cc2cc(Nc3ccnc4cc(-c5nccs5)ccc34)ccc2[nH]1`, the growth inhibition in assay [1] was 97% (active); in assay [4], 101% (active). Besides, the values for the inhibition in assay [2] and in assay [3] were 5% and -1%, respectively. The outcome in assay [5], in assay [6], in assay [7] and in assay [8] was inactive.
With `CCOC(=O)c1ccc(NC(=O)NCCCC2CCCN(CCCCCNC(=O)/C=C/c3ccc(Cl)c(Cl)c3)C2)cc1` (stereo not given), the growth inhibition was 30% in assay [1] and 96% (active) in assay [4]. Moreover, the inhibition is 14% in assay [2] and -2% in assay [3]. The result in assay [5], in assay [6], in assay [7] and in assay [8] was inactive.
Turning to `O=C(NCC1CCC(C(=O)NCc2cccc3ccccc23)CC1)c1ccc(O)c(-c2ccc(Cl)c(Cl)c2)c1` (stereo not given), the growth inhibition was 92% (active) in assay [1] and 100% (active) in assay [4]. Also, the inhibition in assay [2] was 0%; in assay [3] it was -6%. Besides, the outcome in assay [5], in assay [6], in assay [7] and in assay [8] was inactive.
As to `CN(C)CCOc1cc(NC(=O)c2ccc(-c3ccc(Cl)cc3Cl)cc2)ccc1-c1ccccc1`, the figures for the growth inhibition in assay [1] and in assay [4] were 26% and 98% (active), respectively. Further, the values for the inhibition in assay [2] and in assay [3] were 45% and -4%, respectively. The outcome in assay [5], in assay [6], in assay [7] and in assay [8] was inactive.
As for `O=C(N[C@@H](CC1CCCCC1)C(=O)NCCN1CCCC1)c1ccc(O)c(-c2ccc(Cl)c(Cl)c2)c1`, the growth inhibition in assay [1] and in assay [4] was 99% (active) each time. In addition, the figures for the inhibition in assay [2] and in assay [3] were 16% and 2%, respectively. The result in assay [5], in assay [6], in assay [7] and in assay [8] was inactive.
Regarding `O=S(=O)(Nc1cccc(CCN2CCC(N3CCCCC3)CC2)c1)c1ccccc1C(F)(F)F`, the growth inhibition is 32% in assay [1] and 82% (active) in assay [4]. Besides, the inhibition in assay [2] was 21%; in assay [3], 1%. In addition, the result in assay [5], in assay [6], in assay [7] and in assay [8] was inactive.
For `O=C(/C=C/c1ccc([N+](=O)[O-])cc1)N1CCC(NS(=O)(=O)c2ccc(Br)cc2)CC1`, the growth inhibition in assay [1] was 5%; in assay [4], 93% (active). Moreover, the inhibition is 0% in assay [2] and -4% in assay [3]. Also, the result in assay [5], in assay [6], in assay [7] and in assay [8] was inactive.
Turning to `Cc1cc(N[C@@H](Cc2ccccc2)C(=O)NCc2cccs2)nc(NCCc2ccccn2)n1`, the figures for the growth inhibition in assay [1] and in assay [4] were 49% and 93% (active), respectively. The inhibition in assay [2] was -4%; in assay [3], -2%. Further, the outcome in assay [5], in assay [6], in assay [7] and in assay [8] was inactive.
Take `CC1CN(Cc2ccccc2)CCN1c1ccc(NC(=O)c2ccc(F)cc2)cc1` (stereo not given): the growth inhibition was 89% (active) in assay [1] and 87% (active) in assay [4]. Also, the values for the inhibition in assay [2] and in assay [3] were -6% and -5%, respectively. Moreover, the outcome in assay [5], in assay [6], in assay [7] and in assay [8] was inactive.
On to `COCCN1CCC(N(CC2(O)CCN(c3ccc(C(F)(F)F)cc3)CC2)C(=O)Cn2c(SCc3cccc(F)c3F)cc(=O)c3ccccc32)CC1`, for which the growth inhibition in assay [1] is 75% (active); in assay [4] it was 94% (active). Also, the inhibition was 29% in assay [2] and 5% in assay [3]. In addition, the outcome in assay [5], in assay [6], in assay [7] and in assay [8] was inactive.
Turning to `COc1ccc(F)cc1-c1ccc(C(=O)N2CCCN(c3ccc(C#N)cn3)CC2)cc1`, the growth inhibition was 100% (active) in assay [1] and 99% (active) in assay [4]. Further, the inhibition was 9% in assay [2] and -2% in assay [3]. For the same compound, the result in assay [5], in assay [6], in assay [7] and in assay [8] was inactive.
For the compound `COCCNCc1ccc(-c2cccc(CN(C(=O)NCCc3ccccc3)C3CCN(Cc4ccccc4)CC3)c2)cc1`, the growth inhibition in assay [1] is 90% (active); in assay [4], 88% (active). In addition, the inhibition in assay [2] is 25%; in assay [3], -4%. Also, the outcome in assay [5], in assay [6], in assay [7] and in assay [8] was inactive.
In the case of `CC[C@H](C)CNC(=O)c1ccnc(-c2ccc(CN3CCC(N4CCCC4)CC3)cc2)c1`, the values for the growth inhibition in assay [1] and in assay [4] were 84% (active) and 99% (active), respectively. Moreover, the inhibition is 13% in assay [2] and -2% in assay [3]. Further, the result in assay [5], in assay [6], in assay [7] and in assay [8] was inactive.
In the case of `CCOc1c(CNCCCNc2cc(=O)c3ccccc3[nH]2)cc(I)cc1C(C)(C)C`, the growth inhibition is 89% (active) in assay [1] and 102% (active) in assay [4]. For the same compound, the inhibition is 17% in assay [2] and -4% in assay [3]. The outcome in assay [5], in assay [6], in assay [7] and in assay [8] was inactive.
`Cc1nc(NCCCn2ccnc2)cc(-c2cncc(-c3ccc(OC(F)(F)F)cc3)c2)n1`: the growth inhibition in assay [1] is 11%; in assay [4], 99% (active). Besides, the inhibition in assay [2] and in assay [3] was 2% in each case. For the same compound, the outcome in assay [5], in assay [6], in assay [7] and in assay [8] was inactive.
With `O=C(C=Cc1ccc(Cl)c(Cl)c1)NCCCCCN1CCCC(CCCNS(=O)(=O)c2cccc3cccnc23)C1` (stereo not given), the growth inhibition in assay [1] is 16%; in assay [4] it was 96% (active). In addition, the inhibition is 37% in assay [2] and 2% in assay [3]. Besides, the result in assay [5], in assay [6], in assay [7] and in assay [8] was inactive.
For the compound `O=c1cc(NCCCNCc2cc3c(Cl)cccc3s2)[nH]c2ccccc12`, the growth inhibition in assay [1] was 57% (active); in assay [4], 102% (active). Also, the inhibition in assay [2] is 6%; in assay [3] it was -7%. Moreover, the result in assay [5], in assay [6], in assay [7] and in assay [8] was inactive.
As to `CO/C(=C\C=C\c1cc2cc(Cl)ccc2[nH]1)C(=O)NCCCN1CCN(c2cc(Cl)ccc2OC)CC1`, the figures for the growth inhibition in assay [1] and in assay [4] were 21% and 97% (active), respectively. The inhibition in assay [2] was 41%; in assay [3] it was -2%. Moreover, the result in assay [5], in assay [6], in assay [7] and in assay [8] was inactive.

The values are drawn from PubChem BioAssay.
